From PubChem
The list is not random: actives were taken first. Their share in the collection is about 11%.
Pf growth 96h – Primary qHTS for delayed death inhibitors of the malarial parasite plastid, 96 hour incubation; P. falciparum luciferase reporter growth, 96 h; Potency, µM (top dose mostly 28.7 µM), for inactives: at the top dose activity change, negative = inhibition, usual class: inhibitors; 320,000 tested, 6.9% active; also: % is scaled to controls: 0 for no effect and ±100 for the full control effect
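Erythrocytes infected with luciferase-expressing P. falciparum were dispensed at 2% hematocrit and 0.05% parasitemia (final), then incubated with compounds 96 hours at 37 C in 5% CO2. Luminescence after detection reagent addition reported growth.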
VACV Venus inh – qHTS for Stage-Specific Inhibitors of Vaccinia Orthopoxvirus: Venus Reporter Primary qHTS; Vaccinia virus Venus reporter expression, fluorescence; Potency, µM (titrated, usually from 36.5 µM), for inactives: at the highest dose activity change, negative = inhibition, hits mostly inhibitors; 330,000 tested, 0.46% active; calls by dose curve; tested in A549 cells; also: % is scaled to controls: 0 for no effect and ±100 for the full control effect; nearly all actives have a fitted effect of over 30% in size
NS1 function inh – qHTS Assay for Inhibitors of Influenza NS1 Protein Function; Potency, µM (top dose mostly 46.1 µM), for the others: top-dose activity, positive = more growth; 270,000 tested, 0.4% active; AID 2326, 2010; calls by dose curve; also: actives are rising curves; nearly all actives have a fitted effect of over 50% in size
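Read-out: OD600 growth recovery of NS1-expressing budding yeast. Cells grown overnight at 30C in -URA glucose medium, washed, resuspended and diluted 1:100 in 2% galactose assay medium, pH 6.0. Same strain lacking NS1 served as positive control.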
HCV inhibitor – qHTS Assay for Inhibitors of Hepatitis C Virus (HCV); Huh7.5.1 HCVcc-Cre infection, luciferase reporter, 44 h; Potency, µM (highest dose often 41.8 µM), for inactives: at the highest dose activity change, negative = inhibition, most hits filed as inhibitors; AID 651820, 2012; 340,000 tested, 3.4% active; also: % is scaled to controls: 0 for no effect and ±100 for the full control effect
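HCVcc-Cre virus at an moi near 0.5 was added right after compound to cells cultured 4 h from seeding (1,000 cells/well). Luciferase activity was determined 44 h later, 15 min after substrate addition at RT.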
Pf growth 48h – Primary qHTS for delayed death inhibitors of the malarial parasite plastid, 48 hour incubation. 310,000 tested, 5.9% active. Potency, µM (top dose mostly 28.7 µM), for inactives: at the top dose activity change, negative = inhibition, hits mostly inhibitors. P. falciparum luciferase growth in erythrocytes, 48 h. AID 504832, 2011; also: % is scaled to controls: 0 for no effect and ±100 for the full control effect
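Read-out is firefly luciferase luminescence from an integrated reporter in P. falciparum, so falling signal marks reduced parasite growth. Infected erythrocytes were at 2% hematocrit and 0.1% parasitemia (final) in Albumax-supplemented RPMI 1640.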
VACV mCherry inh – qHTS for Stage-Specific Inhibitors of Vaccinia Orthopoxvirus: mCherry Reporter Primary qHTS; AID 720579, 2013; Potency, µM (titrated, usually from 36.5 µM), for the others: at the highest dose activity change, negative = inhibition, most hits filed as inhibitors; 310,000 tested, 0.63% active; Vaccinia virus mCherry reporter infection, fluorescence; calls by dose curve; tested in A549 cells; also: % is scaled to controls: 0 for no effect and ±100 for the full control effect; nearly all actives have a fitted effect of over 35% in size
* hit, by the source's call; i = inactive; ? = inconclusive; nt = no result shown; [ ] = dose if it differs, or a comment. Unless noted, calls follow the shape of the dose curve; as a rule, active = well fitted inhibition curve with a large enough effect; inconclusive = small, poorly fitted or top-dose-only effect, or another doubt; inactive = no such curve, though single readings can be large or run the other way. Potency is read from the fitted curve at half-maximal effect.

SMILES | Pf growth 96h | VACV Venus inh | NS1 function inh | HCV inhibitor | Pf growth 48h | VACV mCherry inh
CC(C)OCC(O)CN1CCC(Cc2ccccc2)CC1 (configuration not stated) | 34% | nt | -4% | 14% | 25% | nt
Cc1cccc(N2CCN(C(=O)C3CCN(S(=O)(=O)c4c(C)noc4/C=C/c4ccccc4F)CC3)CC2)c1C | nt | -8%[7.34 µM] | nt | nt | nt | -5%[7.34 µM]
CCOC(=O)/C(C#N)=C/c1c(N2CCCCCC2)nc2ccccn2c1=O | ? | nt | -4% | ? | ? | nt
CC(=O)N1c2c(cc(Br)cc2S(=O)(=O)N2CCCCC2)CC1C (configuration not stated) | 109% | -7% | -4% | -11% | ? | -19%
O=C(O)c1ccc(NC(=O)c2cn(-c3ccccc3)nc2-c2ccc(F)cc2)cc1 | 73% | -11% | nt | 23% | 166% | i
CN(Cc1ccccc1)S(=O)(=O)c1ccc(OCC(=O)Nc2cccc([N+](=O)[O-])c2)cc1 | 1% | -17% | 3% | 14% | ? | -12%
O=C(CSc1ccc(-c2ccccn2)nn1)c1ccc([N+](=O)[O-])cc1 | 3% | -4% | nt | ? | 10% | -14%
Cc1cccn2c(=O)c3cc(C(=O)NCCN4CCOCC4)c(=N)n(CCN4CCOCC4)c3nc12 | -8% | -17% | 3% | -11% | ? | -18%
c1ccc2c(c1)OCCOCCOCCOCCOCCOc1ccccc1OCCOCCOCCO2 | 7.4µM* | -27% | -35% | ? | ? | ?
CC(=O)N1c2ccc(S(=O)(=O)N3CCCC(C(=O)NCc4ccccc4)C3)cc2CC1C (configuration not stated) | ? | -7% | -14% | ? | ? | 5%
Cc1ccc(NC(=O)c2nc[nH]c2C(=O)NC2CCN(C(=O)OC(C)(C)C)CC2)cc1 | nt | ? | nt | 3% | nt | -11%
CC1CC(=O)Nc2ccccc2N1S(=O)(=O)c1ccc(F)cc1F (configuration not stated) | ? | -13% | -6% | 3% | 2.3µM* | -3%
CCCN(N=Nc1cccc([N+](=O)[O-])c1)c1cccc([N+](=O)[O-])c1 | nt | -11% | 5% | 1.1µM* | -23% | -14%
COc1ccc(C(=O)NCCOC(C)C)cc1OC1CCN(C(C)=O)CC1 | 10µM* | nt | -4% | 13% | 11% | nt
CC(C)=CCC/C(C)=C/Cc1c(O)ccc(C(=O)/C=C/c2ccc(O)cc2)c1O | 8.3µM* | -13% | -67% | 25µM* | ? | ?
COc1ccc(/C=C/C(=O)Nc2cc(C(F)(F)F)ccc2Cl)cc1OC | 74% | -26% | 9% | ? | ? | -11%
COc1ccc(NC(=O)[C@H](COCc2ccccc2)NC(=O)OC(C)(C)C)cc1 | ? | nt | 8% | 3% | ? | nt
COc1ccc(Cl)cc1S(=O)(=O)N1CCC(C(=O)NC2CCCC2)CC1 | 9% | -6% | 2% | -7% | 0% | -14%
COC(=O)[C@@]1(Cc2ccc(F)cc2)[C@H]2c3cc(C(=O)N(C)C)n(CCSCCO)c3C[C@H]2CN1C(=O)c1ccccc1 | 13µM* | -27% | -6% | 2% | 6.6µM* | -10%
C=C1CC2C3CC[C@@]4(OCOC45COCO5)[C@@]3(C)C(O)CC2[C@@]2(C)CCC(=O)C=C12 (some centres not stated) | 13µM* | -19% | 7% | ? | 10µM* | ?
CC1Cc2cc(S(=O)(=O)N3CCCC(C(=O)N4CCCCC4)C3)ccc2N1C(=O)C1CC1 (configuration not stated) | 13µM* | nt | -24% | -14% | 13µM* | nt
CCc1cc2c(nc1CC)CCN(CC/C(C)=N/OC[C@H]1O[C@H](c3ccccc3)C=C[C@@H]1Oc1ccc(OC)cc1)C2 | 4.7µM* | nt | -82% | -15%[8.37 µM] | ? | nt
COC(=O)[C@@]1(Cc2ccc(F)cc2)[C@H]2c3cc(C(=O)N(C)C)n(Cc4ccccn4)c3C[C@H]2CN1C(=O)c1ccccc1 | 2.9µM* | -15% | -17% | 12% | 3.3µM* | i
O=S(=O)(c1cccnc1)N1CCn2cccc2C1c1ccccc1F (configuration not stated) | 0% | -11% | nt | 12% | -27% | i
Cc1nc2c(c(=O)n1Cc1ccccc1Cl)c1nc3ccccc3nc1n2Cc1ccco1 | ? | nt | ? | 12% | ? | nt
COc1ccc([C@]23Cc4cc(OC)c(OC)cc4C(O2)c2c(cc(C)oc2=O)O3)cc1 | 0.34µM* | nt | 14% | nt | ? | nt
COc1cc2cc(CCOC(=O)c3ccco3)oc(=O)c2cc1OC | ? | -12% | nt | -5% | 19% | -23%
CCCS(=O)(=O)N1CCC(C(=O)NCCCOC(C)C)CC1 | 9.3µM* | -2% | 2% | -2% | 3% | i
